Out of some 5,500 compounds screened, about 2,000 (36%) were called active. About 18% were inconclusive and are not listed. Cut-off read from the data, not from the text of the source: active = normalized growth mostly below about 0.91 (no sharp cut-off); inconclusive = no clear call, values can overlap the other calls; inactive = mostly above about 0.92. Some of the results follow.
Experiment: chemical genetic growth profiling, strain panel (AID 1159580);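 note: tested at 20 µM; growth read once vehicle control cultures reached saturation at 30 °C; 1 = growth at the plate median or of vehicle wells; lower values mean less growth of the strain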
Details: S. cerevisiae deletion strains, growth OD

Measured: normalized growth

C/C=C/C(=O)N(CC)c1ccccc1C
inactive: locus YAL021C, strain ccr4, hits give low values 1.02 | locus YAL026C, strain drs2, hits give low values 1.01 | locus YAL030W, strain snc1, hits give low values 1 | locus YBL061C, strain skt5, hits give low values 0.995 | locus YBR009C, strain hhf1, hits give low values 1.02 | locus YBR023C, strain chs3, hits give low values 1.01 | locus YBR171W, strain sec66, hits give low values 1 | locus YBR231C, strain swc5, hits give low values 1 | locus YBR279W, strain paf1, hits give low values 1 | locus YCL011C, strain gbp2, hits give low values 0.997 | locus YCL016C, strain dcc1, hits give low values 0.998 | locus YCL061C, strain MRC1, hits give low values 1.01 | locus YCL069W, strain vba3, hits give low values 1.01 | locus YCR088W, strain abp1, hits give low values 1 | locus YDL005C, strain med2, hits give low values 1 | locus YDL040C, strain nat1, hits give low values 1 | locus YDR001C, strain nth1, hits give low values 1 | locus YDR069C, strain doa4, hits give low values 1.02 | locus YDR137W, strain rgp1, hits give low values 1.02 | locus YDR159W, strain sac3, hits give low values 1 | locus YDR195W, strain ref2 0.986 | locus YDR297W, strain sur2, hits give low values 1 | locus YDR334W, strain swr1, hits give low values 0.997 | locus YDR335W, strain msn5, hits give low values 1.01 | locus YDR392W, strain spt3, hits give low values 0.942 | locus YEL003W, strain gim4, hits give low values 1.01 | locus YEL037C, strain rad23, hits give low values 1.01 | locus YEL061C, strain CIN8 (second series), hits give low values 1.01 | locus YER015W, strain faa2, hits give low values 1.01 | locus YER016W, strain bim1, hits give low values 1.01 | locus YER111C, strain swi4, hits give low values 0.995 | locus YER155C, strain BEM2 (second series), hits give low values 1.01 | locus YFR010W, strain ubp6, hits give low values 1.02 | locus YGL167C, strain pmr1, hits give low values 1 | locus YGL173C, strain kem1, hits give low values 1.01 | locus YGL227W, strain vid30, hits give low values 1.01 | locus YGL240W, strain doc1, hits give low values 1.02 | locus YGL253W, strain hxk2, hits give low values 1.01 | locus YHR013C, strain ard1, hits give low values 1.01 | locus YHR027C, strain rpn1, hits give low values 1.02 | locus YHR030C, strain SLT2, hits give low values 1.03 | locus YHR079C, strain IRE1, hits give low values 1.02 | locus YHR142W, strain chs7, hits give low values 1.02 | locus YJL092W, strain hpr5, hits give low values 1 | locus YJL095W, strain BCK1 (second series), hits give low values 1 | locus YJL095W, strain BCK1, hits give low values 0.977 | locus YJL115W, strain asf1, hits give low values 1 | locus YJL129C, strain trk1, hits give low values 1.03 | locus YJL154C, strain vps35, hits give low values 1.01 | locus YJL164C, strain tpk1, hits give low values 1.01 | locus YJL166W, strain qcr8, hits give low values 1.02 | locus YJL187C, strain SWE1, hits give low values 1.01 | locus YJR066W, strain TOR1, hits give low values 0.966 | locus YKL160W, strain elf1, hits give low values 1.01 | locus YKR026C, strain gcn3, hits give low values 1.01 | locus YKR091W, strain srl3, hits give low values 1 | locus YLL001W, strain dnm1, hits give low values 0.996 | locus YLL026W, hits give low values 1.01 | locus YLL041C, strain sdh2, hits give low values 1.01 | locus YLR027C, strain aat2, hits give low values 0.996 | locus YLR113W, strain HOG1, hits give low values 0.969 | locus YLR221C, strain rsa3, hits give low values 1 | locus YLR258W, strain gsy2, hits give low values 1.01 | locus YLR262C, strain YPT6 (second series), hits give low values 1 | locus YLR320W, strain mms22, hits give low values 1 | locus YLR342W, strain FKS1, hits give low values 1 | locus YLR357W, strain rsc2, hits give low values 1.02 | locus YLR370C, strain arc18, hits give low values 1.01 | locus YLR384C, strain iki3, hits give low values 0.998 | locus YML120C, strain ndi1, hits give low values 1 | locus YMR058W, strain fet3, hits give low values 1.02 | locus YMR125W, strain sto1, hits give low values 1.01 | locus YMR129W, hits give low values 1 | locus YMR205C, strain PFK2, hits give low values 1.01 | locus YMR231W, strain pep5, hits give low values 1.01 | locus YNL071W, strain lat1, hits give low values 1 | locus YNL183C, strain NPR1, hits give low values 0.975 | locus YNL209W, strain ssb2, hits give low values 1 | locus YNL248C, strain rpa49, hits give low values 0.993 | locus YNL322C, strain KRE1 (second series), hits give low values 1.01 | locus YNR049C, strain mso1, hits give low values 1.01 | locus YOR001W, strain rrp6, hits give low values 1.03 | locus YOR070C, strain gyp1, hits give low values 1 | locus YOR080W, strain dia2, hits give low values 1 | locus YOR083W, strain WHI5, hits give low values 1.02 | locus YOR106W, strain vam3, hits give low values 1.04 | locus YOR231W, strain MKK1, hits give low values 1.02 | locus YOR265W, strain rbl2, hits give low values 1 | locus YOR270C, strain vph1, hits give low values 0.999 | locus YOR290C, strain snf2, hits give low values 1.01 | locus YPL051W, strain arl3, hits give low values 1 | locus YPL078C, strain atp4, hits give low values 1.02 | locus YPL106C, strain sse1, hits give low values 1.01 | locus YPL240C, strain hsp82, hits give low values 1 | locus YPL256C, strain CLN2, hits give low values 0.986
